The list is not random: actives were taken first. Their share in the collection is about 2.3%.
GSTO1 inh = blocks human GSTO1 in RBBP9 counter-screen; P78417; recombinant GSTO1, activity-based probe fluorescence polarization; inhibition, % at 5.96 µM; hit rate 1.1% among 300,000; AID 1974;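 active = inhibition above the campaign mean inhibition plus 3 SD, cut at about 35% in these data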;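 note: 0% = GSTO1-1 with DMSO and 100% = wells lacking GSTO1-1 enzyme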
Target sequence (P78417 whole entry, looked up): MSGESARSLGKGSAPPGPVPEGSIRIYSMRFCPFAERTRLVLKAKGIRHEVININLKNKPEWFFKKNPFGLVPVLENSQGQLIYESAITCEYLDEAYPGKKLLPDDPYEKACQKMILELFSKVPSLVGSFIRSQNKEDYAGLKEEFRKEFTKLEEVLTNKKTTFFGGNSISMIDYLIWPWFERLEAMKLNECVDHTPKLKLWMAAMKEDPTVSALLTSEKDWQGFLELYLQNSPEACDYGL
PME-1 inh = PME-1 (human) inhibition; inhibition, % at 5.9 µM; recombinant PME-1, FP-Rh probe fluorescence polarization; AID 2130; Q9Y570; hit rate 0.53% among 320,000;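 active = inhibition above the campaign mean of all compounds plus 3 SD, cut at about 26% in these data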;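 note: competitive labeling of PME-1 active site by serine hydrolase directed probe; 0% = PME-1 with DMSO and 100% = wells lacking PME-1 enzyme; inhibitors block probe labeling so polarization falls and inhibition rises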
pPAFAH inh = pPAFAH (human) enzyme inhibition; inhibition, % at 3.39 µM; recombinant pPAFAH, FP-rhodamine probe fluorescence polarization; hit rate 1.5% among 330,000;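 active = inhibition above the mean inhibition across the screen plus 3 SD, cut at about 25% in these data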;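 note: inhibitors block binding of the rhodamine activity-based probe so polarization drops; 0% = enzyme with DMSO and 100% = wells lacking pPAFAH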
Fam108B inh = Fam108B inhibition, counter-screen for RBBP9 inhibitors; recombinant Fam108B, FP-Rh probe fluorescence polarization; inhibition, % at 9.51 µM; hit rate 0.33% among 300,000;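 active = inhibition above the screen mean inhibition plus 3 SD, computed separately per campaign, cut at about 18% in these data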;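 note: inhibitors lower polarization as less probe binds the enzyme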
PAD4 FP inh = PAD4 (human) enzyme inhibition | recombinant PAD4, RCA probe fluorescence polarization | inhibition, % at 6.36 µM | AID 485272 | Q9UM07 | hit rate 0.41% among 330,000;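 active = percent inhibition above a cutoff equal to the mean of all tested compounds plus 3 SD, cut at about 15% in these data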;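 note: 0% = PAD4 with RCA probe and DMSO and 100% = probe without PAD4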
An asterisk follows results filed as active; nt = no result shown.

SMILES	GSTO1 inh	PME-1 inh	pPAFAH inh	Fam108B inh	PAD4 FP inh
O=C(Cn1c(=O)n(CC2CS2)c2ccccc21)N1CCCCCC1 (stereo not given)	19	-2	7	-3	0
O=C1C(=O)c2cccc3cccc1c23	38*	9	3	2	-7
O=C1NC(=O)N(Cc2ccco2)C(=O)/C1=C/C=C/c1ccco1	28	-17	33*	3	-6
CCc1ccccc1NC(=O)CNCc1ccccc1	-5	2	-3	4	-5
CC(=O)c1ccc2c(c1)C1C(Cl)C(Sc3ccccc3[N+](=O)[O-])CC1C(c1ccccc1[N+](=O)[O-])N2 (stereo not given)	-8	86*	14	1	-4
CCOC(=O)C(=CNc1ccc(C(O)(C(=O)OCC)C(F)(F)F)cc1C)C(=O)OCC (stereo not given)	-3	1	6	2	-1
CCN(CC)S(=O)(=O)c1cc(NC(=O)C(C)N2CC=C(c3ccccc3)CC2)ccc1C (stereo not given)	-6	47*	0	-13	1
O=C(c1cc2c(s1)CCCCCC2)N1CCC2(CC1)OCCO2	2	-6	33*	1	-3
Cc1ccc(N2C(=O)/C(=C/c3ccc(CN(CCC#N)S(C)(=O)=O)o3)C(=O)NC2=S)cc1C	16	-7	32*	1	-23
O=C(Cn1ncc2c3ccccc3n(Cc3ccc(F)cc3)c2c1=O)N1CCC2(CC1)OCCO2	-1	-4	32*	-3	-7
COC(=O)C(O)(c1ccc(NC(=S)NC(=O)c2ccccc2)cc1)C(F)(F)F (stereo not given)	5	-6	34*	-1	-4
CN1C(=O)C(Cc2ccc3c(c2)OCO3)C(=O)N(C)C1=O	41*	6	3	1	-2
Cc1cc(/C=C2\C(=O)NC(=O)N(Cc3ccccc3)C2=O)c(C)n1-c1ccc(Cl)c(C(=O)O)c1	18	-12	28*	2	-1
Cc1cc(Br)c(NC(=O)CN2CC=C(c3ccccc3)CC2)c(Br)c1	-29	31*	1	0	-1
C[C@H]1C(=O)O[C@@H]2CCN3CC=C(COC(=O)[C@](C)(O)[C@]1(C)O)[C@H]23	0	5	3	-3	0
O=C(Nc1ccc(F)c([N+](=O)[O-])c1)N1C[C@H]2C[C@@H](C1)c1cccc(=O)n1C2	4	-1	4	-2	5
Cc1cccc(N2C(=O)NC(=O)/C(=C\C=C\c3ccco3)C2=O)c1	-2	-8	16	1	-7
COC(=O)C1=C(c2ccc(Cl)c(C(F)(F)F)c2)C[C@@H]2CC[C@H]1N2C	nt	-1	4	nt	-2
O=P(Oc1ccccc1)(Oc1ccccc1)C(O)c1ccc(Cl)cc1 (stereo not given)	8	47*	8	1	0
CC1(C)CSC(=NCc2ccccc2)N1	0	5	1	1	-3
Cn1cc(C(=O)OCC(=O)Nc2ccccc2)c2ccccc21	nt	2	29*	nt	2
Cc1oc(-c2ccccc2)nc1CN1C(=O)CN=C(c2ccccc2)c2ccccc21	-1	32*	1	1	6
CCN(CC)P(=O)(Oc1ccccc1)Oc1ccccc1	-2	1	0	2	-3
CCc1sc(C(=O)N2CCC3(CC2)OCCO3)cc1Br	1	0	10	4	4
CC1=Nc2ccccc2/C1=C/c1c(O)[nH]c(=O)[nH]c1=O	8	-5	4	-1	-10
SMILES	GSTO1 inh	PME-1 inh	pPAFAH inh	Fam108B inh	PAD4 FP inh
COc1ccc(C(O)P(=O)(Oc2ccccc2)Oc2ccccc2)cc1 (stereo not given)	21	38*	-2	3	-5
COc1ccc(N2C(=O)/C(=C/c3cc(C)n(-c4ccc(C)cn4)c3C)C(=O)NC2=S)c(OC)c1	5	-4	12	1	1
Cc1cccc(N2C(=O)NC(=O)/C(=C/c3ccc([N+](=O)[O-])o3)C2=O)c1	-63	-18	26*	12	-3
Cc1ccc(/C=C2\C(=O)NC(=S)N(c3cccc(F)c3)C2=O)o1	1	-11	29*	-2	-18
O=C1NC(=S)N(c2ccc(F)cc2)C(=O)/C1=C/c1ccco1	3	-17	83*	52*	-11
Cn1cc(C(=O)OCC(=O)NC2(C#N)CCCC2)c2ccccc21	nt	5	10	nt	-1
CN1C[C@H](CNC(=O)OCc2ccccc2)C[C@@H]2c3cccc4c3c(cn4C)C[C@H]21	3	2	27*	2	2
COC(=O)C1=C(c2ccc(OC(F)(F)F)cc2)C[C@@H]2CC[C@H]1N2C(=O)N1CCC(O)CC1	nt	3	2	nt	3
